# Source: PubChem BioAssay
# ELG1 DNA repair: qHTS screen for small molecules that inhibit ELG1-dependent DNA repair in human embryonic kidney (HEK293T) cells expressing luciferase-tagged ELG1; HEK293T ELG1-luciferase reporter, luminescence, 16 h; DNA damage induced by 5-fluorouridine; Potency, µM (doses to about 46.1 µM), hits mostly inhibitors; hit rate 2.3% among 330,000; AID 504467, 2011; note: nearly all actives have a fitted effect of over 55% in size
#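 Quantitative HTS, concentration-response format. 2,000 cells/well co-treated with 5-fluorouridine and compound, 16 hr in 5% CO2 at 37 °C; ONE-Glo luminescence read after 30 min.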
# ELG1 genotoxic: qHTS screen for small molecules that induce genotoxicity in human embryonic kidney (HEK293T) cells expressing luciferase-tagged ELG1. AID 504466, 2011. Potency, µM (top dose mostly 46 µM), most hits filed as activators. hit rate 1.3% among 330,000. HEK293T ELG1-luciferase reporter, luminescence, 16 h; note: nearly all actives have a fitted effect of over 60% in size
#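 DMSO vehicle served as control against compound-treated ELG1-luciferase HEK293T cells; exposure lasted 16 hr at 37 °C and 5% CO2, followed by ONE-Glo luminescence detection after 30 min.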
# Rab9 prom act: qHTS Assay for Rab9 Promoter Activators | Huh7 Rab9 promoter-luciferase reporter, luminescence, 24 h | Potency, µM (doses to about 9.22 µM), actives largely listed as activators | hit rate 2.8% among 320,000; note: nearly all actives have a fitted effect of over 60% in size
#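 Huh7 reporter line, Rab9 promoter upstream of luciferase. Compound exposure 24 h at 37 °C in reduced-serum medium with 10% FBS. Read-out: luminescence.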
# FLuc counter: qHTS profiling assay for firefly luciferase inhibitor/activator using purifed enzyme and Km concentrations of substrates (counterscreen for miR-21 project); purified FLuc, Km substrates, luminescence inhibition; Potency, µM (top dose mostly 57.5 µM), usual class: inhibitors; hit rate 6.9% among 360,000; note: nearly all actives have a fitted effect of over 55% in size
# Target sequence (P08659 whole entry, looked up): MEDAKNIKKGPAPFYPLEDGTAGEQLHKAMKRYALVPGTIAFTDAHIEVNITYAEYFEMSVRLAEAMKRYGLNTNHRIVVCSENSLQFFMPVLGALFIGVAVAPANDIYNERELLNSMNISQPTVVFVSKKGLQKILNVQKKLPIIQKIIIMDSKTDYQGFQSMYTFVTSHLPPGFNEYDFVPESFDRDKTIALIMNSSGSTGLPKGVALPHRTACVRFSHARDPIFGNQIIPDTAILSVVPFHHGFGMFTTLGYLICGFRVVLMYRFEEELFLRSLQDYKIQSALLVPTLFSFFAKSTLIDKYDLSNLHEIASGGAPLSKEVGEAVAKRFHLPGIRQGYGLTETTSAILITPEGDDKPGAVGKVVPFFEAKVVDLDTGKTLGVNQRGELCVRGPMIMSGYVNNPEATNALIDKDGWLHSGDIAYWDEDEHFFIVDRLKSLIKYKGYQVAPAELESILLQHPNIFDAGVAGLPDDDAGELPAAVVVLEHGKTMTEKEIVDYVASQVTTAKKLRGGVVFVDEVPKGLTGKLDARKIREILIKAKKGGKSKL
#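 Purified P. pyralis luciferase (10nM final) with 10uM D-luciferin and 10uM ATP (Km levels) in 50mM Tris acetate pH 7.5, 10mM Mg acetate, 0.01% Tween-20, 0.05% BSA; qHTS 6-point titration, ~60 µM downward; luminescence read.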
# NPC1 promoter act: qHTS Assay for NPC1 Promoter Activators | Potency, µM (doses to about 9.22 µM), actives largely listed as activators | AID 485313, 2010 | hit rate 2.4% among 320,000 | Huh7 NPC1 promoter luciferase reporter, 24 h; note: nearly all actives have a fitted effect of over 60% in size
#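 In 1536-well qHTS, Huh7 cells harboring an NPC1 promoter–luciferase construct received compound for 24 h; activation was quantified by luminescence following luciferase reagent addition.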
# SMN2 splice up: qHTS Assay for Enhancers of SMN2 Splice Variant Expression; HEK293 SMN2-luciferase splicing reporter, luminescence, 30-36 h; Potency, µM (titrated, usually from 46.1 µM), hits mostly activators; hit rate 2.8% among 210,000; AID 1458, 2008; note: nearly all actives have a fitted effect of over 55% in size
#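 HEK293 cells carry an SMN2 […]–luciferase reporter in which exon 7 inclusion puts luciferase in frame. Cells were plated 10-12 h before compound addition, then incubated 30-36 h at 37C. ONE-Glo luminescence was read; sodium butyrate at 4.5 mM final served as control.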
# Numbers stand for hits; 0 = inactive; ? = inconclusive; - = no result shown; [ ] = remark or other dose. Only some compounds are listed: those with a hit (about 9.2% of all), similar ones and a draw of the others. Calls come from the whole dose curve; as a rule, active = well fitted curve in the direction sought with a large enough effect; inconclusive = small, poorly fitted or top-dose-only effect, or another doubt; inactive = no such curve, though single readings can be large; an effect the other way counts as inactive or inconclusive.
SMILES,ELG1 DNA repair,ELG1 genotoxic,Rab9 prom act,FLuc counter,NPC1 promoter act,SMN2 splice up
Cc1noc2nc(C(=O)O)nc(N3CCCCC3)c12,-,-,-,0,-,0
CCN(CC)C(=O)c1sc2c(c1C)c(=O)n(-c1ccc(C)c(C)c1)c(=O)n2CC(=O)Nc1ccc(F)cc1,-,-,-,0,-,-
O=C(COC(=O)c1ccco1)c1ccc(F)cc1,0,?,0,2.7µM,0,-
CCOC(=O)c1sc(NC(=O)c2ccco2)nc1C,?,?,?,10.7µM,0,0
O=C(Cn1c(=O)n(-c2ccc(Cl)cc2)c(=O)c2sc3ccccc3c21)NC1CCCCC1,-,-,-,0,-,0
O=C(Nc1nc(-c2ccccc2)cs1)c1ccco1,?,0,?,15µM,?,-
COc1ccc(-c2csc(NC(=O)c3ccco3)n2)cc1,?,0,2.2µM,9.5µM,2.8µM,7.9µM
COc1ccc2[nH]c(C(=O)Nc3ccc(F)cc3Br)cc2c1,0,0,0,0,0,-
Cc1ccc(N2CCN(S(=O)(=O)c3ccc(Cl)c4ccccc34)CC2)c(C)c1,-,-,-,0,-,0
O=C(/C=C/c1ccccc1)c1ccccc1,?,?,0,2.39µM,0,0
COc1ccc(C(=O)/C=C/Nc2cc(C)on2)cc1,?,6.5µM,2.5µM,6µM,2.2µM,0
CN(C1=C(NC(=O)c2ccccc2)C(=O)c2ccccc2C1=O)C1CCS(=O)(=O)C1 (stereo not drawn),9.2µM,0,0,0,0,0
COc1ccccc1NC(=O)C1CCN(S(=O)(=O)c2cccc3nonc23)CC1,0,0,0,0,0,-
O=C(c1cc(=O)[nH]c2ccccc12)N1CCN(S(=O)(=O)c2ccc(Cl)cc2)CC1,23.1µM,0,0,0,0,-
CCc1ccc(NC(=O)Nc2cccs2)cc1,?,?,0.794µM,0.849µM,1.12µM,14.1µM
COc1ccc(S(=O)(=O)N(C)c2ccc(C(=O)Nc3cccnc3)cc2)cc1,23µM,0,0,0,0,-
CN(C)/C=C/C(=O)c1ccccc1,0,0,0,0,0,-
CCN1CCN(c2ccc(NC(=O)c3ccc4c(c3)[nH]c(=O)n4Cc3ccc(F)cc3)cc2)CC1,0,0,0,0,0,?
CC(C(=O)O)C1CCC2C3CC=C4CC(O)CC[C@@]4(C)C3CC[C@]12C (stereo partly drawn),-,-,-,-,-,0
COc1cc(/C=C/c2ccc3cccc(O)c3n2)cc(OC)c1OC,?,?,0,?,0,-
CC(C(=O)O)c1ccc(C(=O)c2ccccc2)s1 (stereo not drawn),?,?,0,17µM,0,-
O=C(COC(=O)[C@H](Cc1ccccc1)NC(=O)c1ccco1)Nc1ccccc1OC(F)F,?,0,-,-,-,-
Cc1ccc(OCCCn2c(=O)sc3ccccc32)cc1,?,0,0,17µM,0,0
CC(C)Oc1ccc(C(=O)Nc2cc(S(=O)(=O)N3CCOCC3)ccc2N2CCOCC2)cc1,?,0,0,0,0,-
O=C(O)c1ccc(-c2nnc(-c3cccc(Br)c3)o2)cc1,?,?,1.6µM,11µM,1.4µM,-
SMILES,ELG1 DNA repair,ELG1 genotoxic,Rab9 prom act,FLuc counter,NPC1 promoter act,SMN2 splice up
Cc1ccccc1OCC(=O)OCC(=O)NCc1ccccc1Cl,0,0,-,-,-,-
Cc1ccccc1NC(=O)n1ncc2cc(Cl)ccc21,?,0,0,21.3µM,0,-
O=C(N/N=C/c1ccoc1)c1ccc(Br)cc1,0,0,0,15.1µM,0,-
Cc1c(Cl)cccc1NC(=O)CSc1nc(=O)[nH]c2c1CCCC2,-,-,-,0,-,-
COCCn1c(-c2ccccc2)c(C)n2c3c(=O)n(C)c(=O)n(C)c3nc12,-,-,-,0,-,0
Cc1[nH]c2ccccc2c1/C=N/Nc1nc(Nc2ccccc2)nc(N2CCOCC2)n1,23µM,0,0,4.8µM,0,0
Cc1ccc(N2C(=O)CC3(CCCC3)CC2=O)cc1,?,0,0,11µM,0,-
COc1ccccc1N1CCN(C(=O)COc2ccc(Cl)cc2Br)CC1,?,0,0,0,0,0
O=C(c1cc(-c2ccc(Cl)c(Cl)c2)on1)N1CCCCC1,?,?,1µM,4.26µM,2.82µM,22.4µM
COc1ccc2c(c1)c1c(c(=O)n(-c3ccccc3C)c(=O)n1CC(=O)Nc1c(C)cccc1C)n2C,-,-,-,0,-,-
C/C(=N\NC(=O)c1cc(-c2cccc(OC(C)C)c2)nc2ccccc12)c1cccnc1,0,0,?,0.6µM,0,-
Cc1cccc(NS(=O)(=O)c2ccc(NC(=O)N3CCCC3)cc2)c1,-,-,-,0,-,-
Cc1ccc(SCc2nc(-c3ccccc3)no2)cc1,0,0,0,0[2.3 µM],0,0
Cc1c(NS(C)(=O)=O)cccc1-c1nc2ccccc2s1,-,-,-,8.5µM,-,-
CCOC(=O)C1CCCN(C(=O)c2cc3cc4ccc(OC)cc4nc3o2)C1 (stereo not drawn),0,0,0,?,0,-
O=C(N/N=C/c1ccc[nH]1)c1ccccc1O,?,?,?,9.53µM,0,-
COc1ccc(N2CCN(c3ncccc3-c3nc(-c4ccccc4C)no3)CC2)cc1,-,-,-,15.1µM,-,-
CC1CCCN(CCCNC(=O)C2CC(=O)N(CCc3ccccc3)C2)C1 (stereo not drawn),0,0[9.26 µM],0,0,0,-
O=C(NCCN1C(=O)S/C(=C\c2ccc(Cl)c(Cl)c2)C1=O)C1COc2ccccc2O1 (stereo not drawn),0,0,0,0,0,0
COc1cccc(-c2nnc(NC(=O)c3ccc(S(=O)(=O)N4CC(C)OC(C)C4)cc3)o2)c1 (stereo not drawn),2.6µM,0,0,0,0,0
Cc1cccc(Nc2nc(C)cc(C)n2)c1,0,0,0,0,0,-
COc1ccccc1OCCCOc1ccc([N+](=O)[O-])cc1Cl,?,0,4.5µM,5.4µM,?,?
O=C(c1cc(-c2ccccc2)on1)N1CCN(c2ccccc2)CC1,0,0,0,24µM,0,-
Cc1nn(Cc2ccccc2)c2ncccc12,0,0,0,0,0,-
